The source of these data is PubChem BioAssay (NCATS).

Results filed as inconclusive are left out. The source made the active and inactive calls. Calls come from the whole dose curve; as a rule, active = well fitted curve in the direction sought with a large enough effect; inconclusive = small, poorly fitted or top-dose-only effect, or another doubt; inactive = no such curve, though single readings can be large; an effect the other way counts as inactive or inconclusive.

Test [1] deals with Zika virus NS2B-NS3 protease (linked construct). Briefly: Primary screen NINDS Rhodamine qHTS for Zika virus inhibitors (AID 1347160). Note: nearly all actives have a fitted effect of over 55% in size. In outline: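 Percent inhibition, normalized to uninhibited and enzyme-free controls, is fitted to a 4-parameter Hill equation. Fluorescence change comes from a 15-min cleavage of 1.5 microM bis-peptide Rhodamine110 substrate by 25 nM linked NS2B-NS3 at room temperature.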
On the technique in general: Quantitative high-throughput screening tests each substance at several concentrations.

Test [2] concerns the target Calcium and integrin-binding protein 1 (Homo sapiens) (UniProt Q99828). Briefly: Primary qHTS for Identification of Calcium Integrin Binding Protein 1 (CIB1) Competitor (AID 1508620).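 Note: GST tagged CIB1 binding a fluorescein labelled alphaIIb integrin peptide tracer; top concentration of the series differs between compounds.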 In outline:
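Fluorescence polarization competition: CIB1-GST (1 uM final) preincubated with compound 15 min at room temperature, then FITC-labeled alphaIIb peptide (100 nM final) added for another 15 min. Polarization read at Ex 480/Em 540.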

Test [3] can be described thus: Primary qHTS for inhibitors of nuclear receptor binding SET domain protein 2 (NSD2) in an isogenic RCH-ACV NSD2 p.E1099K mutant (9B) (AID 1645876). Note: nearly all actives have a fitted effect of over 70% in size. Note: potency is the fitted concentration of half-maximal effect.
Test [4] can be described thus: Primary qHTS for inhibitors of nuclear receptor binding SET domain protein 2 (NSD2) in an RCH-ACV wild type WT cells (2C) (AID 1645877). Note: nearly all actives have a fitted effect of over 70% in size. Note: potency is the fitted concentration of half-maximal effect.
For test [5], the target named is Glutathione peroxidase 1 (Homo sapiens) (UniProt P07203). Briefly: Primary qHTS Assay for Inhibitors of Recombinant Selenoprotein Glutathione Peroxidase 1 (GPX1) (AID 1845191). Note: nearly all actives have a fitted effect of over 65% in size. In outline: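 Recombinant GPX1 (10 nM final) was preincubated with compound for 30 min at room temperature, then reacted with 1 mM GSH, 0.5 mM CHP, 0.5 mM NADPH and 100 nM glutathione reductase; NADPH fluorescence (340/450 nm) was read at 0 and 15 min.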

Test [6] addresses Phospholipid hydroperoxide glutathione peroxidase GPX4 (Homo sapiens) (UniProt P36969). The experiment in a line: Primary qHTS Assay for Inhibitors of Recombinant Selenoprotein Glutathione Peroxidase 4 (GPX4) (AID 1845192). Note: nearly all actives have a fitted effect of over 65% in size. The settings on record: outcome: dose series up to 50 µM unless noted. In outline:
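GR-coupled readout: 100 nM GR, 1 mM GSH, 0.5 mM NADPH; NADPH fluorescence (ex 340/em 450 nm) read at t=0 and after 15 min RT. GPX4 200 nM, preincubated 30 min with compound; substrate 0.5 mM CHP.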

Test [7] concerns the target Luciferin 4-monooxygenase (Photinus pyralis) (UniProt P08659). Briefly: Primary firefly luciferase (FLuc) qHTS assay for identification of artifact compounds. (AID 1845220). Note: nearly all actives have a fitted effect of over 60% in size. The method, boiled down:
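qHTS, 15 min compound preincubation with substrate (10 uM luciferin, 10 uM ATP) at RT, then 10 nM FLuc; 5 min; luminescence; % inhibition vs no-enzyme/DMSO controls, 4-parameter Hill fit.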

The nature of test [8]: Primary fluorescence-based thiol-reactive (MSTI) qHTS assay for identification of artifact compounds. (AID 1845221).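 Note: thiol-reactive compounds lower the probe fluorescence signal; nearly all actives have a fitted effect of over 65% in size.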 The method, boiled down:
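MSTI probe at 4 uM final in 2% DMSO/PBS pH 7.4; compounds, 1 h at room temperature in dark. Fluorescence Ex/Em 525/598 nm, normalised to Acetyl-MSTI and MSTI, fitted to 4-parameter Hill.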

A short description of test [9]: Primary redox qHTS assay for identification of artifact compounds. (AID 1845223). The method, boiled down: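 Amplex Red (25 uM) and HRP (250 mU/mL) in HBSS, with compounds for 15 min, then 250 uM DTT for 30 min, room temperature, dark. Fluorescence 525/598 nm read; normalized to DMSO and 10 uM DA3003; Hill fit.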
Test [10] has as its system C33A. The experiment in a line: Primary qHTS to identify gynecologic anti-cancer compounds using libraries of approved drugs and bioactive compounds (AID 1345084). Note: nearly all actives have a fitted effect of over 55% in size. Particulars: Gynecologic cancer cell panel viability, ATPlite luminescence, 48 h; series mostly up to 57.5 µM. The method, boiled down:
(§1)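 Cells, 1,000 per well, plated 16 h, then exposed 48 h at 37 C to compounds. Viability by ATPlite luminescence after 15 min at room temperature.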

For test [11], the system named is CASKI. Described as above. Particulars: Gynecologic cancer cell panel viability, ATPlite luminescence, 48 h; series mostly up to 57.5 µM. In outline: as §1
(In general: ATP-based viability assays read luminescence as a measure of living cells.)

Test [12] deals with Es-2. The test is described as above. The settings on record: Gynecologic cancer cell panel viability, ATPlite luminescence, 48 h; series mostly up to 57.5 µM. The method, boiled down:
as §1

Test [13] relates to HeLa. Described as above. The settings on record: Gynecologic cancer cell panel viability, ATPlite luminescence, 48 h; series mostly up to 57.5 µM. The method, boiled down: as §1
For test [14], the system named is Hek293T. Described as above. Particulars: Gynecologic cancer cell panel viability, ATPlite luminescence, 48 h, control line for the selectivity index; series mostly up to 57.5 µM. The method, boiled down: as §1
Test [15] concerns JEG-3. The test is described as above. Particulars: Gynecologic cancer cell panel viability, ATPlite luminescence, 48 h; series mostly up to 57.5 µM. In outline:
as §1

The test system of test [16] is OV90. Described as above. The settings on record: Gynecologic cancer cell panel viability, ATPlite luminescence, 48 h; series mostly up to 57.5 µM. In outline:
as §1

The subject of test [17] is PA-1. Described as above. Particulars: Gynecologic cancer cell panel viability, ATPlite luminescence, 48 h; series mostly up to 57.5 µM. In outline: as §1
Test [18] deals with Tov-21-G. The description is as above. Particulars: Gynecologic cancer cell panel viability, ATPlite luminescence, 48 h; series mostly up to 57.5 µM. In outline:
as §1

The test system of test [19] is Tov112D. Described as above. Particulars: Gynecologic cancer cell panel viability, ATPlite luminescence, 48 h; series mostly up to 57.5 µM. The method, boiled down: as §1
Test [20] relates to Nanoluciferase (engineered Oplophorus gracilirostris luciferase). The experiment in a line: Primary Nanoluciferase (NLuc) qHTS assay for identification of artifact compounds. (AID 1845222). In outline:
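Luminescence read-out of secreted NLuc in S16 cell conditioned medium (1:55); compounds tested with 15 min RT preincubation, then Nano-Glo substrate 1:100, 5 min. % inhibition vs no-enzyme and DMSO controls, 4-parameter Hill fit.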

Phospholipid hydroperoxide glutathione peroxidase GPX4 (Homo sapiens), sequence (P36969 whole entry, looked up): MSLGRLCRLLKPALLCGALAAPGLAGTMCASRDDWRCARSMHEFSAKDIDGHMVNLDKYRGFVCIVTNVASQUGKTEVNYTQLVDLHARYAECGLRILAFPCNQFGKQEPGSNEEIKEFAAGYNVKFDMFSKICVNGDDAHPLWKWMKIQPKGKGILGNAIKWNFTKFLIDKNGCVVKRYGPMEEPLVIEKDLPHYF
Calcium and integrin-binding protein 1 (Homo sapiens), sequence (Q99828 whole entry, looked up): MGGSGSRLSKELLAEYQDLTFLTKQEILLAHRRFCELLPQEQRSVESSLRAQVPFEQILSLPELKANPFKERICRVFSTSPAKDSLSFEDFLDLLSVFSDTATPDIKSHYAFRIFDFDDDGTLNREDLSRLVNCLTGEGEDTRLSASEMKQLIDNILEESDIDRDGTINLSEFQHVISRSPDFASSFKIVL
Glutathione peroxidase 1 (Homo sapiens), sequence (P07203 whole entry, looked up): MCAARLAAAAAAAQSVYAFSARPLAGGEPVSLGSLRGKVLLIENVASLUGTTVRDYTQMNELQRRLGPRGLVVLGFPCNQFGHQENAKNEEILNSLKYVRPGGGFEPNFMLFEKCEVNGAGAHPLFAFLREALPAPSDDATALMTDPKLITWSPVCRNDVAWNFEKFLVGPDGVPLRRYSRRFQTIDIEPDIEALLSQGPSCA

Regarding `C[N+]1(C)[C@@H]2CC[C@H]1CC(OC(=O)C(O)c1ccccc1)C2` (some centres undefined), the Potency result in [1], in test [3], in test [4], in [5], in test [6] and in test [7] was “inactive” in each case. The Potency result in test [8], in test [9], in test [10], in [11], in test [12] and in test [13] was “inactive” each time. Further, the Potency entry in [14], in test [15], in [16], in test [17], in [18] and in [19] was “inactive” each time. For the same compound, in test [2], the result was inactive.

On to `COc1ccc(C(=O)N(CCC(C)C)Cc2nc(C)c(C)n2Cc2ccccc2C)c(OC)c1`, for which the Potency result in test [1], in [5], in test [6], in test [7], in test [20] and in test [9] was “inactive” in each case. In addition, the Potency result in test [10], in test [11], in test [12], in test [13], in test [14] and in test [15] was “inactive” each time. In addition, the Potency entry in test [16], in [17], in test [18] and in [19] was “inactive” in each case. Also, the outcome in [2] was inactive. Moreover, the Potency in test [3] and in test [4] was 11.5 µM (active) throughout.

Regarding `CN(C)C(=O)c1cc2cnc(Nc3ccc(N4CCNCC4)cn3)nc2n1C1CCCC1`, the Potency entry in [1], in test [5], in test [6], in test [7], in test [20] and in test [9] was “inactive” throughout. Also, the Potency result in [10], in test [11], in test [12], in [13], in test [14] and in [15] was “inactive” in each case. Also, the Potency entry in test [16], in test [18] and in test [19] was “inactive” throughout. In test [2], the result was inactive. Further, the Potency in test [3] is 4.09 µM (active); in test [4], 5.15 µM (active).

With `CN(C)CCCNc1nc(CN2CCN(C(c3ccc(Cl)cc3)c3ccc(Cl)cc3)CC2)nc2ccccc12`, the Potency result in [1], in [6], in [7], in [8], in test [9] and in test [10] was “inactive” throughout. For the same compound, the Potency entry in test [11], in test [12], in test [13], in [14], in [15] and in test [17] was “inactive” throughout. Further, the Potency result in test [18] and in test [19] was “inactive” in each case. In addition, the outcome in test [2] was inactive. The Potency in [3] is 9.16 µM (active); in test [4], 7.28 µM (active).

Regarding `O=C(Nc1cccc(C(F)(F)F)c1)c1ccccc1NCc1ccncc1`, the Potency result in test [1], in test [7], in test [8], in test [20], in [9] and in test [10] was “inactive” throughout. The Potency entry in [11], in test [13], in test [15], in test [16] and in [18] was “inactive” in each case.
